Results filed as inconclusive are left out. Active and inactive are the calls of the source. Calls follow the shape of the dose curve; as a rule, active = well fitted inhibition curve with a large enough effect in the signal ratio, with a control signal flat (not every such curve was filed as active); inconclusive = small, poorly fitted or top-dose-only effect, or effect the other way, or a change in a side signal; inactive = no such curve, though single readings can be large or run the other way; the % refers to the signal ratio.
molecular target: Peroxisome proliferator-activated receptor delta (Homo sapiens) (UniProt Q03181); assay: qHTS assay for small molecule antagonists of peroxisome proliferator-activated receptor delta signaling (AID 588535); conditions: HEK293T PPARd-UAS-bla, beta-lactamase FRET ratio, 18 h; series mostly up to 76.7 µM; activity change, negative = inhibition: at the top concentration
Text: NIH Chemical Genomics Center [NCGC] U.S. Environmental Protection Agency [EPA] National Institutes of Environmental Health Sciences [NIEHS] National Toxicology Program [NTP] NCGC Assay Overview The Peroxisome proliferator-activated receptors (PPARs) are lipid-activated transcription factors of the nuclear receptor superfamily with three distinct subtypes namely PPAR alpha, PPAR delta (also called PPAR beta) and PPAR gamma. All these subtypes heterodimerizes with Retinoid X receptor (RXR) and have different physiological functions. […] This role of PPAR delta implicates the potential use of its ligands in the treatment of metabolic disorders.
NCGC Assay Protocol Summary Using a beta-lactamase reporter-gene under control Peroxisome Proliferator-Activated Receptor delta (PPAR-delta) response element, a cell-based assay [GeneBLAzer (PPAR-delta-UAS-bla assay developed by Invitrogen] was used to measure PPAR-delta ligands signaling. GeneBLAzer PPAR-delta-UAS-bla HEK293T cells were used with assay medium containing 2% charcoal/dextran FBS. The assay was performed in clear bottom black Greiner 1536-well plates. Library compounds were measured for their ability to inhibit the reporter gene activity. Compounds were screened in a titration series in 1536-well format. The fluorescence intensity (405 nm excitation, 460/530 nm emission) was measured using an EnVision plate reader. […] Concentration-response titration points for each compound were fitted to the Hill equation yielding concentrations of half-maximal inhibition (IC50) and maximal response (efficacy) values. qHTS protocol for PPAR-delta beta-lactamase assay in antagonist mode [Step] [Parameter] [Value] [Description] 1. Reagent; 5 uL; 4000 cells/well 2. Incubation; 37 C for 5 hrs 3. Compounds; 23 nL; 0.59 nM to 92 uM 4. […] Incubation; 37 C for 18 hrs 7. Detection reagent; 1 uL of CCF4-dye 8. Incubation; RT for 2 hrs 9. Detection; Fluorescence; Envision plate reader
Potency is read from the fitted curve at half-maximal effect.

Peroxisome proliferator-activated receptor delta (Homo sapiens), sequence (Q03181 whole entry, looked up): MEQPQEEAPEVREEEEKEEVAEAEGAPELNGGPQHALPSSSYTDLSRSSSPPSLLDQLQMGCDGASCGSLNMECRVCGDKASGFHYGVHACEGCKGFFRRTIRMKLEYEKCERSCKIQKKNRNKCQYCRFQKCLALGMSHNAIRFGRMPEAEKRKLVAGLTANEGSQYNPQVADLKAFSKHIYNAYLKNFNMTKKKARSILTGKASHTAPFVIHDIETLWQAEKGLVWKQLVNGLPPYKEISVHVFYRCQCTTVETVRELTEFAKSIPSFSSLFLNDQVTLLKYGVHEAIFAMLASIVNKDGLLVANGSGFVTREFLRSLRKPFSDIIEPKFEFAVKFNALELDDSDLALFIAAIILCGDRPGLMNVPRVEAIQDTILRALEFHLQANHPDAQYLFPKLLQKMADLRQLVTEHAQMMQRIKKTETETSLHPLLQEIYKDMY

SMILES	activity change, negative = inhibition	Potency
CCCCCCCCCCCC#N	-5.21% (inactive)	–
CC(C)COP(=O)(OCC(C)C)OCC(C)C	11.2% (inactive)	–
CC1(C)[C@H](C(=O)O[C@H](C#N)c2cccc(Oc3ccccc3)c2)[C@@H]1/C=C(\Cl)C(F)(F)F	-5.04% (inactive)	–
O=C(O)[C@@H]1[C@H](C(=O)O)[C@@]2(Cl)C(Cl)=C(Cl)[C@]1(Cl)C2(Cl)Cl	23.4% (inactive)	–
O=P(Oc1ccccc1)(Oc1ccccc1)Oc1ccccc1	14.2% (inactive)	–
CN(C)P(=O)(N(C)C)N(C)C	4.41% (inactive)	–
CC(Oc1cccc(Cl)c1)C(=O)O (stereo not given)	12.9% (inactive)	–
CNC(=O)O/N=C(\SC)C(=O)N(C)C	13.9% (inactive)	–
CC1(C)[C@H](C=C(Cl)Cl)[C@H]1C(=O)O[C@H](C#N)c1ccc(F)c(Oc2ccccc2)c1	-6.96% (inactive)	–
O=[As](O)(O)O	12.1% (inactive)	–
C=CC1(C)OC(=O)N(c2cc(Cl)cc(Cl)c2)C1=O (stereo not given)	-0.0079% (inactive)	–
CNC(=O)O/N=C(\C)SC	-17.4% (inactive)	–
CCOc1ccc(C(C)(C)COCc2cccc(Oc3ccccc3)c2)cc1	-3.81% (inactive)	–
CCOC(=O)C(Cl)Cc1cc(-n2nc(C)n(C(F)F)c2=O)c(F)cc1Cl (stereo not given)	7.36% (inactive)	–
O=C(NC(=O)c1c(F)cccc1F)Nc1ccc(OC(F)(F)C(F)OC(F)(F)F)c(Cl)c1 (stereo not given)	14.2% (inactive)	–
CSC(=O)c1c(C(F)F)nc(C(F)(F)F)c(C(=O)SC)c1CC(C)C	37% (inactive)	–
COc1cc(OC)nc(NC(=O)NS(=O)(=O)c2ncccc2OCC(F)(F)F)n1	23% (inactive)	–
CCC[CH2][Sn]([Cl])([Cl])[CH2]CCC	–	3.98 µM (active)
CC(C)[C@H](C(=O)O[C@H](C#N)c1cccc(Oc2ccccc2)c1)c1ccc(Cl)cc1	-6.92% (inactive)	–
CCOP(=S)(NC(C)C)Oc1ccccc1C(=O)OC(C)C (stereo not given)	8.76% (inactive)	–

SMILES	activity change, negative = inhibition	Potency
COC(=O)NS(=O)(=O)c1ccc(N)cc1	13.4% (inactive)	–
CCOP(=O)(OCC)SCSC(C)(C)C	14.4% (inactive)	–
Cc1cc(Cl)ccc1OC(C)C(=O)O (stereo not given)	16.9% (inactive)	–
O=C(CCl)c1ccccc1	7.31% (inactive)	–
Brc1ccc(Br)cc1	-30.3% (inactive)	–
CCNc1nc(NC(C)C)nc(SC)n1	17.4% (inactive)	–
CCOP(=O)(NC(C)C)Oc1ccc(S(C)=O)c(C)c1 (stereo not given)	-4.81% (inactive)	–
CCOc1nc(F)cc2nc(S(=O)(=O)Nc3c(Cl)cccc3Cl)nn12	-12.4% (inactive)	–
CCOP(=S)(OCC)SC(CCl)N1C(=O)c2ccccc2C1=O (stereo not given)	-0.824% (inactive)	–
COC(=O)N(C(=O)N1COC2(C(=O)OC)Cc3cc(Cl)ccc3C2=N1)c1ccc(OC(F)(F)F)cc1 (stereo not given)	20.1% (inactive)	–
CCOP(=O)(O)C(N)=O	30.5% (inactive)	–
Cc1cc(C)nc(Nc2ccccc2)n1	18.1% (inactive)	–
CN(C)c1nc(=O)n(C2CCCCC2)c(=O)n1C	4.72% (inactive)	–
CCCCC(CC)CO[N+](=O)[O-] (stereo not given)	-11.1% (inactive)	–
C[N+]1(C)CCCCC1	0.463% (inactive)	–
CC1(C)CN=C(NN=C(/C=C/c2ccc(C(F)(F)F)cc2)/C=C/c2ccc(C(F)(F)F)cc2)NC1	–	39.8 µM (active)
Oc1ccc(C(c2ccc(O)cc2)(C(F)(F)F)C(F)(F)F)cc1	-20.6% (inactive)	–
Cc1ccn2nc(S(=O)(=O)Nc3c(F)cccc3F)nc2n1	8.68% (inactive)	–
N#CCNC(=O)c1cnccc1C(F)(F)F	8.17% (inactive)	–
CCCSP(=O)(OCC)Oc1ccc(Br)cc1Cl (stereo not given)	14.7% (inactive)	–

Source: PubChem BioAssay (NCATS)
